PubChem BioAssay (NCI)
This is part of a sample that, as a whole, favours compounds with a hit. Of some 83,000 tested, about 20% had one in any assay.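 Negative percent growth values reflect cell death: -40 means 40% of the cells present at the start died, and -100 means all died.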 A number with no mark means an inactive call. Calls of active or inactive are those of the source. The calls were made as follows: active = growth percent below 10; inactive = the rest.

Columns and labels:
Assay in all cases: NCI-60 one-dose screen, 48 h (100 = growth as untreated, 0 = no growth, -100 = all killed)
Details in all cases: 10 µM unless noted
[1] = test system: NCI-H23 lung
[2] = test system: NCI-H226 lung
[3] = test system: NCI-H322M lung
[4] = test system: HOP-62 NSCLC
[5] = test system: NCI-H460 lung
[6] = test system: HOP-92 NSCLC
[7] = test system: NCI-H522 lung
[8] = test system: A549/ATCC NSCLC
[9] = test system: 786-0 renal
[10] = test system: COLO 205 colon

SMILES	growth [1]	growth [2]	growth [3]	growth [4]	growth [5]	growth [6]	growth [7]	growth [8]	growth [9]	growth [10]
COc1cc(-c2nn(-c3ccc(Br)cc3)cc2CO)ccc1O	95.2%	105%	93.8%	95.4%	101%	90.8%	72.1%	78.1%	95.6%	119%
C=C(C)[C@@H]1CC[C@]2(C(=O)OCCCC[P+](c3ccccc3)(c3ccccc3)c3ccccc3)CC[C@]3(C)[C@H](CC[C@@H]4[C@@]5(C)CC[C@H](OC(=O)C(Cl)Cl)C(C)(C)[C@@H]5CC[C@]43C)[C@@H]12	-16.5% (active)	-78.5% (active)	2.79% (active)	-0.785% (active)	-41.1% (active)	-67.4% (active)	-38.3% (active)	0.629% (active)	-77.9% (active)	-74.4% (active)
NCCCn1c2c(c3cc(-c4ccn[nH]4)ccc3c1=O)C(=O)c1ccccc1-2	57.6%	56.9%	67.8%	42.4%	11.8%	79.2%	30.6%	28.4%	41%	43.8%
NS(=O)(=O)c1ccc(-n2nc(-c3ccccc3)ccc2=O)cc1	101%	100%	115%	102%	104%	97.1%	89.9%	112%	93.8%	125%
COc1ccc(-c2nc(C#N)c(NCC(c3ccc(Cl)cc3)N3CCCCC3)o2)cc1 (stereo not given)	91.7%	96%	83.7%	107%	101%	89.3%	84.6%	93.5%	92.5%	87.6%
COc1ccc(-c2cs/c(=N\N=C\c3ccc(O)cc3O)n2/N=C/c2ccc(O)cc2O)cc1	-28.5% (active)	-30.5% (active)	5.37% (active)	-38.5% (active)	-10.5% (active)	2.31% (active)	-35.6% (active)	-21.5% (active)	6.51% (active)	-81.1% (active)
COC1=CC2C=C(C3N(c4ccccc4)NC(=O)[C@@H]4CCCN34)C(=O)NC2C=C1 (stereo not given in full)	89.7%	105%	93.5%	93.1%	110%	124%	87.6%	107%	99.5%	111%
CC(C)(C)c1nn(-c2ccccc2)c2c1COCN2Cc1ccc(Cl)cc1	84.7%	87.5%	101%	93%	81.1%	83.1%	4.77% (active)	115%	90%	101%
O=c1nc(-c2ccccc2)c2cc(-c3ccc(N4CCCC4)nc3)ccc2[nH]1	73.1%	77.2%	82.6%	62.6%	57.7%	61.4%	37.6%	59.7%	69.5%	88.3%
COc1ccc(-c2[nH]c3ccc(OC)cc3c2C=C(C#N)C#N)cc1	32.9%	59.7%	58.8%	32.5%	17.2%	20.3%	-8.75% (active)	32.5%	28.9%	5.59% (active)
O=C1C(=O)c2c(nc3ccc(Br)cn23)-c2ccccc21	-38.7% (active)	-92.6% (active)	-96.6% (active)	-96.5% (active)	-63.2% (active)	-75.3% (active)	-72.6% (active)	-63.5% (active)	-96.9% (active)	-82.4% (active)
O=C(/C(=C/c1ccc([N+](=O)[O-])cc1)SCc1ccccc1)c1ccc(Cl)cc1	70.9%	68.4%	105%	80.3%	87.4%	71.1%	41.4%	82.7%	86.9%	70.3%
O=C(O)C(C(=O)O)c1cccc2ccccc12	99.9%	102%	101%	92.7%	104%	94.5%	88.9%	94.4%	95.4%	110%
CN(CCC#N)C(=O)Nc1ccccc1	101%	106%	107%	98.8%	112%	114%	79.8%	101%	101%	112%
COC(=O)CCc1n(Cc2ccc3ccccc3c2)c2ccccc2[n+]1Cc1ccc2ccccc2c1	-7.39% (active)	17.7%	36.6%	19%	6.29% (active)	-34.4% (active)	-29.4% (active)	38.3%	15.4%	-57.3% (active)
COc1cc(N=Nc2cc(S(=O)(=O)O)cc3cc(S(=O)(=O)O)cc(O)c23)c(C)cc1N=Nc1c(S(=O)(=O)O)cc2cc(Nc3ccccc3)ccc2c1O	99.8%	114%	93.7%	102%	106%	103%	80.1%	101%	102%	129%
CCOc1ccc(C2N(c3cc(OC)c(OC)c(OC)c3)C(=O)C2(F)F)cc1 (stereo not given)	33.6%	71%	67.2%	40.8%	12.7%	55.6%	19.3%	33.6%	64.7%	10.8%
COc1ccc(-c2nnc(N3CCN(C(=O)CN4CCN(c5ccccc5)CC4)CC3)nc2-c2ccc(OC)cc2)cc1	48.3%	46.7%	77.3%	58.9%	14%	23.2%	14.2%	28%	33.7%	17.5%
C#CCN1C(=O)c2ccccc2N(CC#C)C12CCN(Cc1cn(CC(=O)Nc3ccccc3C(N)=O)nn1)CC2	78.4%	83.2%	85%	104%	89.7%	107%	67.7%	92.3%	81.1%	99.9%
O=c1[nH]c2ccccc2cc1-c1nc2ccncc2[nH]1	85%	79.6%	110%	101%	62.4%	64.3%	90.7%	90.4%	88.6%	83.3%
C=CCn1c(SCC(=O)Nc2ccc(C(=O)/C=C/c3cc(OC)c(OC)c(OC)c3)cc2)nnc1-c1ccc(Cl)cc1	23%	-4.38% (active)	56.1%	25%	22.9%	75%	-13.1% (active)	28.9%	15.5%	31.9%
Cc1cc2ccccc2c[n+]1CC(=O)c1ccc(-c2ccccc2)cc1	48.6%	60.8%	78.3%	67.1%	45.9%	27.8%	26.8%	53.3%	65.9%	32.5%
CN(C)CSc1nc2ccccc2s1	92.9%	95.1%	94.8%	88%	109%	78.7%	91.5%	101%	95.4%	91.6%
Cc1nc2sc(C(=O)Nc3ccccc3)c(N)c2cc1C(C)O (stereo not given)	39%	108%	49.9%	30.1%	11.2%	73%	18.3%	25.6%	31.1%	6.99% (active)
Nc1c(C(=O)Nc2ccccn2)sc2nc3c(cc12)CCCCC3	29.9%	77%	52.6%	40.2%	6.46% (active)	67.5%	2.61% (active)	20.9%	27.6%	6.18% (active)
CC(C)(C)c1ccc(O)c(Cc2cc(C(C)(C)C)ccc2O)c1	94.7%	89.9%	102%	85.9%	104%	-39.4% (active)	87%	92.4%	94.2%	110%
